# According to PMC11006913:
# Substitutions are numbered along the chain they refer to.
# How the values were obtained:
# Experiment in all cases: PBM; 200 nM protein, PBS
# Details in all cases: dsDNA, one strand shown
# ALX4 [1] = target: ALX4 (Homo sapiens, UniProt Q9H161 200-286)
# ALX4 [2] = target: ALX4 (Homo sapiens, UniProt Q9H161 200-286, Q225E)
# MSX2 [3] = target: MSX2 (Homo sapiens, UniProt P35548 130-214, R199I)
# MSX2 [4] = target: MSX2 (Homo sapiens, UniProt P35548 130-214)
# MSX2 [5] = target: MSX2 (Homo sapiens, UniProt P35548 130-214, F161Y)
# PAX4 [6] = target: T1, PAX4 (Homo sapiens, UniProt O43316 9-242, R200K)
# T1 sequence: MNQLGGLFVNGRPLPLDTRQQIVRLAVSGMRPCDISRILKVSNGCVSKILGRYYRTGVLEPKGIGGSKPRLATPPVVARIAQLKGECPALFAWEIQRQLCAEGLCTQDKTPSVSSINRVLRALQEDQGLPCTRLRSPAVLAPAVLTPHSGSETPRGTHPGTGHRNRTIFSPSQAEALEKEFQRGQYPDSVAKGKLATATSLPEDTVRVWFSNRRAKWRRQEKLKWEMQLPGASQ
# PAX4 [7] = target: T2, PAX4 (Homo sapiens, UniProt O43316 9-242)
# T2 sequence: T1 sequence with K192R
# PAX4 [8] = target: T3, PAX4 (Homo sapiens, UniProt O43316 9-242, R200Q)
# T3 sequence: T1 sequence with K192Q
# PAX4 [9] = target: T4, PAX4 (Homo sapiens, UniProt O43316 9-242, F177V)
# T4 sequence: T1 sequence with F169V, K192R
# PAX4 [10] = target: T5, PAX4 (Homo sapiens, UniProt O43316 9-242, F177Y)
# T5 sequence: T1 sequence with F169Y, K192R
# PAX4 [11] = target: T6, PAX4 (Homo sapiens, UniProt O43316 9-242, R227W)
# T6 sequence: T1 sequence with K192R, R219W
# PROP1 = PROP1 (Homo sapiens, UniProt O75360 56-141, R99H)
# ALX3 [12] = target: ALX3 (Homo sapiens, UniProt O95076 139-225, L168Q)
# ALX3 [13] = target: ALX3 (Homo sapiens, UniProt O95076 139-225, L168V)
# NKX2-6 [14] = target: T7, NKX2-6 (Homo sapiens, UniProt A6NCS4 118-204)
# T7 sequence: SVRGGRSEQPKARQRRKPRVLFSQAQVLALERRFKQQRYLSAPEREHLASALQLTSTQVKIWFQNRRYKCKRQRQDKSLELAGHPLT
# NKX2-6 [15] = target: T8, NKX2-6 (Homo sapiens, UniProt A6NCS4 118-204, F151L)
# T8 sequence: T7 sequence with F34L
# NKX2-6 [16] = target: T9, NKX2-6 (Homo sapiens, UniProt A6NCS4 118-204, R150C)
# T9 sequence: T7 sequence with R33C
# HOXD13 [17] = target: HOXD13 (Homo sapiens, UniProt P35453 263-343, T313R)
# HOXD13 [18] = target: HOXD13 (Homo sapiens, UniProt P35453 263-343)
# HOXD13 [19] = target: HOXD13 (Homo sapiens, UniProt P35453 263-343, T313A)
# Sequence of HOXD13 (Homo sapiens, UniProt P35453 263-343, T313A) (P35453 263-343 T313A): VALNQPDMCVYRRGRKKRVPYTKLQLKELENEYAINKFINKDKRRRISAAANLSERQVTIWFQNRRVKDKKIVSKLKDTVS
# Sequence of HOXD13 (Homo sapiens, UniProt P35453 263-343, T313R) (P35453 263-343 T313R): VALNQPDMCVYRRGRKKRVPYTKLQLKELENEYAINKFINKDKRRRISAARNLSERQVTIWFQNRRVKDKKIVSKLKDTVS
# Sequence of HOXD13 (Homo sapiens, UniProt P35453 263-343) (P35453 263-343): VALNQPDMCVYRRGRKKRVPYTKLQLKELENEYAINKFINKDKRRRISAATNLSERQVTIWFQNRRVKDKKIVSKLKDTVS
# Sequence of PROP1 (O75360 56-141 R99H): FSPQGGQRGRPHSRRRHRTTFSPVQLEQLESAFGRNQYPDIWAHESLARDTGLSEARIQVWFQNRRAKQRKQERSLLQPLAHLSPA
# Sequence of ALX3 (Homo sapiens, UniProt O95076 139-225, L168V) (O95076 139-225 L168V): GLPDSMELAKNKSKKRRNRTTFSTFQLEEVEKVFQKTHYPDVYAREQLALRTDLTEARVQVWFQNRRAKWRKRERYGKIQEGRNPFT
# Sequence of ALX3 (Homo sapiens, UniProt O95076 139-225, L168Q) (O95076 139-225 L168Q): as the sequence (O95076 139-225 L168V) above, with V30Q counted along it
# Sequence of MSX2 (Homo sapiens, UniProt P35548 130-214, R199I) (P35548 130-214 R199I): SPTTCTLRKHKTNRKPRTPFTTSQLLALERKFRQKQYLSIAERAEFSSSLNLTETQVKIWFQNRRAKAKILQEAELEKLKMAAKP
# Sequence of ALX4 (Homo sapiens, UniProt Q9H161 200-286) (Q9H161 200-286): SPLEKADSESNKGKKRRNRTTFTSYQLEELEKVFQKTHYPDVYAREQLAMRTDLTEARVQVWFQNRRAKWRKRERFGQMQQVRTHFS
# Sequence of MSX2 (Homo sapiens, UniProt P35548 130-214, F161Y) (P35548 130-214 F161Y): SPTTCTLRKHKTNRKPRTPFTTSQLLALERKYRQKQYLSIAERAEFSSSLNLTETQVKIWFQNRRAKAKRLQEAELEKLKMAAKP
# Sequence of MSX2 (Homo sapiens, UniProt P35548 130-214) (P35548 130-214): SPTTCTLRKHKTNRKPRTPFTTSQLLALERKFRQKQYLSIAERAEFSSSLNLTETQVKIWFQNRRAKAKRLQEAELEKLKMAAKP
# Sequence of ALX4 (Homo sapiens, UniProt Q9H161 200-286, Q225E) (Q9H161 200-286 Q225E): as the sequence (Q9H161 200-286) above, with Q26E counted along it
sequence,measurement,setting,value
CAGGCCCG,binding signal,ALX4 [1],"8 upbm affinity estimate (log intensity, higher = more binding, comparable within an allelic series)"
same,binding signal,ALX4 [2],"7.92 upbm affinity estimate (log intensity, higher = more binding, comparable within an allelic series)"
same,binding signal,MSX2 [3],"9.39 upbm affinity estimate (log intensity, higher = more binding, comparable within an allelic series)"
same,binding signal,MSX2 [4],"9.3 upbm affinity estimate (log intensity, higher = more binding, comparable within an allelic series)"
same,binding signal,MSX2 [5],"9.36 upbm affinity estimate (log intensity, higher = more binding, comparable within an allelic series)"
CTCCGCCC,binding signal,PAX4 [6],"9.45 upbm affinity estimate (log intensity, higher = more binding, comparable within an allelic series)"
same,binding signal,PAX4 [7],"9.46 upbm affinity estimate (log intensity, higher = more binding, comparable within an allelic series)"
same,binding signal,PAX4 [8],"9.44 upbm affinity estimate (log intensity, higher = more binding, comparable within an allelic series)"
same,binding signal,PAX4 [9],"9.16 upbm affinity estimate (log intensity, higher = more binding, comparable within an allelic series)"
same,binding signal,PAX4 [10],"9.22 upbm affinity estimate (log intensity, higher = more binding, comparable within an allelic series)"
same,binding signal,PAX4 [11],"9.35 upbm affinity estimate (log intensity, higher = more binding, comparable within an allelic series)"
CGCGTGGC,binding signal,MSX2 [3],"9.55 upbm affinity estimate (log intensity, higher = more binding, comparable within an allelic series)"
same,binding signal,MSX2 [4],"9.66 upbm affinity estimate (log intensity, higher = more binding, comparable within an allelic series)"
same,binding signal,MSX2 [5],"9.65 upbm affinity estimate (log intensity, higher = more binding, comparable within an allelic series)"
GGGGGGAC,binding signal,PROP1,"6.19 upbm affinity estimate (log intensity, higher = more binding, comparable within an allelic series)"
GTCCGGAC,binding signal,PROP1,"6.64 upbm affinity estimate (log intensity, higher = more binding, comparable within an allelic series)"
CGTCGCGC,binding signal,ALX3 [12],"7.79 upbm affinity estimate (log intensity, higher = more binding, comparable within an allelic series)"
same,binding signal,ALX3 [13],"7.7 upbm affinity estimate (log intensity, higher = more binding, comparable within an allelic series)"
CGCTGCGC,binding signal,NKX2-6 [14],"9.4 upbm affinity estimate (log intensity, higher = more binding, comparable within an allelic series)"
same,binding signal,ALX3 [12],"7.68 upbm affinity estimate (log intensity, higher = more binding, comparable within an allelic series)"
same,binding signal,NKX2-6 [15],"9.26 upbm affinity estimate (log intensity, higher = more binding, comparable within an allelic series)"
same,binding signal,ALX3 [13],"7.68 upbm affinity estimate (log intensity, higher = more binding, comparable within an allelic series)"
CCCGGGAC,binding signal,NKX2-6 [16],"9.29 upbm affinity estimate (log intensity, higher = more binding, comparable within an allelic series)"
CTGGCCCA,binding signal,ALX4 [1],"8.03 upbm affinity estimate (log intensity, higher = more binding, comparable within an allelic series)"
same,binding signal,ALX4 [2],"8 upbm affinity estimate (log intensity, higher = more binding, comparable within an allelic series)"
CGGCCACC,binding signal,HOXD13 [17],"9.38 upbm affinity estimate (log intensity, higher = more binding, comparable within an allelic series)"
same,binding signal,HOXD13 [18],"9.42 upbm affinity estimate (log intensity, higher = more binding, comparable within an allelic series)"
same,binding signal,HOXD13 [19],"9.39 upbm affinity estimate (log intensity, higher = more binding, comparable within an allelic series)"
CAGCGCCG,binding signal,PAX4 [6],"9.2 upbm affinity estimate (log intensity, higher = more binding, comparable within an allelic series)"
same,binding signal,PAX4 [7],"9.2 upbm affinity estimate (log intensity, higher = more binding, comparable within an allelic series)"
same,binding signal,NKX2-6 [16],"9.39 upbm affinity estimate (log intensity, higher = more binding, comparable within an allelic series)"
same,binding signal,PAX4 [8],"9.26 upbm affinity estimate (log intensity, higher = more binding, comparable within an allelic series)"
same,binding signal,PAX4 [9],"9.19 upbm affinity estimate (log intensity, higher = more binding, comparable within an allelic series)"
same,binding signal,PAX4 [10],"9.21 upbm affinity estimate (log intensity, higher = more binding, comparable within an allelic series)"
same,binding signal,PAX4 [11],"9.19 upbm affinity estimate (log intensity, higher = more binding, comparable within an allelic series)"
AGGCGCCC,binding signal,ALX3 [12],"7.7 upbm affinity estimate (log intensity, higher = more binding, comparable within an allelic series)"
same,binding signal,ALX3 [13],"7.59 upbm affinity estimate (log intensity, higher = more binding, comparable within an allelic series)"
GCCAGTCC,binding signal,HOXD13 [17],"9.53 upbm affinity estimate (log intensity, higher = more binding, comparable within an allelic series)"
same,binding signal,HOXD13 [18],"9.55 upbm affinity estimate (log intensity, higher = more binding, comparable within an allelic series)"
same,binding signal,HOXD13 [19],"9.63 upbm affinity estimate (log intensity, higher = more binding, comparable within an allelic series)"
AGCTCCGC,binding signal,NKX2-6 [14],"9.07 upbm affinity estimate (log intensity, higher = more binding, comparable within an allelic series)"
same,binding signal,NKX2-6 [15],"9.27 upbm affinity estimate (log intensity, higher = more binding, comparable within an allelic series)"
AGCGGCGC,binding signal,HOXD13 [17],"9.52 upbm affinity estimate (log intensity, higher = more binding, comparable within an allelic series)"
same,binding signal,HOXD13 [18],"9.67 upbm affinity estimate (log intensity, higher = more binding, comparable within an allelic series)"
same,binding signal,HOXD13 [19],"9.61 upbm affinity estimate (log intensity, higher = more binding, comparable within an allelic series)"
CCGCCAGC,binding signal,NKX2-6 [14],"8.92 upbm affinity estimate (log intensity, higher = more binding, comparable within an allelic series)"
same,binding signal,NKX2-6 [15],"9.24 upbm affinity estimate (log intensity, higher = more binding, comparable within an allelic series)"
CGCAGCGC,binding signal,PROP1,"6.82 upbm affinity estimate (log intensity, higher = more binding, comparable within an allelic series)"
